# This is a sample that favours compounds with a hit; in the whole collection about 32% have one here.
# PostGolgi yeast: growth inhibition of a yeast mutant, post-Golgi transport screen | post-Golgi transport phenotypic cell assay | inhibition, % at 10 µM | 0.9% of 98,000 active | AID 739;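 note: yeast cells grown in 1536-well plates; yeast grown about 18 h at 30C before absorbance read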
# CYP2C19 inhib: human CYP2C19 inhibition; 21% of 96,000 active; inhibition, % at 5 µM; CYP2C19 Supersomes, luciferin-H EGE luminescence, 30 min; AID 778;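 active = CYP2C19 inhibition above a set limit at 5 µM in the primary screen, cut at about 50% in these data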;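 note: plate controls were negative control wells for no effect and 2.5 mM tranylcypromine positive control for full effect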
# PostGolgi ctrl: growth of the yeast control strain, post-Golgi counter-screen. efflux-deficient yeast background strain, growth absorbance A615, 16 h. inhibition, % at 10 µM. 5% of 98,000 active
# CYP2C9 activ: activators of human CYP2C9 | P11712 | recombinant CYP2C9, luciferin-H conversion, luminescence; active compounds read high; factor 1 = untreated enzyme, 0 = blocked | activation factor at 5 µM | 1.4% of 96,000 active | AID 1024;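 active = activation factor of 2 or more for CYP2C9 at a 5 µM dose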;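 note: 0 = sulfaphenazole-blocked wells and 1 = vehicle-only wells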
# Target sequence (P11712 whole entry, looked up): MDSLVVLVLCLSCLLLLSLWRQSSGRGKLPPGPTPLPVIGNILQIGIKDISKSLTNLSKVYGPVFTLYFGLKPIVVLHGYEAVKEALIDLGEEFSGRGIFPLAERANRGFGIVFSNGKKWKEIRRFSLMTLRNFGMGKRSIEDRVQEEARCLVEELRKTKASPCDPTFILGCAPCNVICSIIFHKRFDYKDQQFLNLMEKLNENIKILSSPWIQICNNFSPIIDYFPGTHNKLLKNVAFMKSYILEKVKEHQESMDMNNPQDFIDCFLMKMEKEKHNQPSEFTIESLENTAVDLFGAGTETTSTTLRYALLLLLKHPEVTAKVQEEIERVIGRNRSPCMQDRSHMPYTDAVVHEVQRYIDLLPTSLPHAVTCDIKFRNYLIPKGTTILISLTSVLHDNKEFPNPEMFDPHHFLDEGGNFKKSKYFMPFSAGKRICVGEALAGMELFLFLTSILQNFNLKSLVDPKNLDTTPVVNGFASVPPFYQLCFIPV
# CYP2C9 inh: blocks human cytochrome P450 2C9 | CYP2C9 Supersomes, luciferin-H conversion, luminescence | inhibition, % at 5 µM | 20% of 96,000 active | AID 777;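 active = blocking of liver enzyme CYP2C9 beyond about 50% at 5 µM, limit read from the data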
# CYP2C19 act: increases human CYP2C19 enzyme activity; 96,000 tested, under 10 active; activation factor at 5 µM; AID 1025; recombinant CYP2C19, luciferin-H EGE luminescence; active compounds read high; 0 = fully inhibited enzyme, 1 = untreated enzyme; P33261;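 active = activation factor of at least 2 at 5 µM in the primary screen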;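 note: 0 = wells with 2.5 mM tranylcypromine and 1 = vehicle-only wells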
# Numbers without * were called inactive; / = not tested or not shown. Cut-off read from the data, not from the text of the source, unless noted: active = inhibition above about 30%; inactive = the rest.
SMILES,PostGolgi yeast,CYP2C19 inhib,PostGolgi ctrl,CYP2C9 activ,CYP2C9 inh,CYP2C19 act
O=c1[nH]c2ccccc2c(=O)n1Cc1ccco1,-6,3,6,1.1,-8,1
CC1(C)Cc2nc3oc4c(N(CCO)Cc5ccccc5)ncnc4c3cc2CO1,6,27,7,0.6,42,0.7
CO/N=C/NC(=O)NOCc1ccc(Cl)cc1Cl,3,52*,20,0.9,14,0.5
COC(=O)c1cc(=O)n(Cc2ccc3c(c2)OCO3)c(=Nc2ccc(F)c(Cl)c2)s1,-17,11,0,0.4,57*,0.9
COc1ccccc1Nc1nnc(SCC(=O)c2cc(C)n(CC3CCCO3)c2C)s1 (stereo unspecified),0,48,23,0.7,26,0.5
Cn1c(N)c(C(=O)c2cc(-c3ccccc3)nc3ccccc23)c(=O)n(C)c1=O,-7,16,-8,1.1,-6,0.8
CS(=O)(=O)N1CCC(C(=O)NCc2ccco2)CC1,0,-19,12,1.2,-20,1.2
CC1CCCC(C)N1c1nnc(NC(=O)c2cc(-c3ccc(Br)cc3)on2)s1 (stereo unspecified),4,52*,31*,0.3,74*,0.5
CC(C)N(Cc1nc(-c2ccc(Cl)cc2)no1)C(=O)C(c1ccccc1)c1ccccc1,0,38,20,0.5,54*,0.6
COc1ccc(C2C(C(C)=O)=C(C)N=c3s/c(=C\c4ccco4)c(=O)n32)c(OC)c1 (stereo unspecified),-12,53*,23,0.2,78*,0.5
Cc1cc(OC(C)C(=O)N/N=C/CC(C)c2ccccc2)ccc1Cl (stereo unspecified),-7,74*,-2,0.8,25,0.3
O=C(NCC(c1cccnc1)N1CCN(c2ccccc2F)CC1)c1cccc(Cl)c1 (stereo unspecified),47*,91*,24,0.1,95*,0.1
Cc1cc(C)cc(N(CC(=O)N2CCN(Cc3ccccc3)CC2)S(=O)(=O)c2c(C)noc2C)c1,17,-10,1,1,-4,1.1
COc1ccccc1N1CCN(S(=O)(=O)c2ccc(F)cc2)CC1,18,91*,21,0.2,82*,0.1
CC(=O)Nc1ccc(NC(=O)CN(c2ccccc2Cl)S(C)(=O)=O)cc1,6,14,-5,1,-2,0.9
COc1cccc(N(CC(=O)N2CCN(C)CC2)S(=O)(=O)c2ccc(C)cc2)c1,-2,-8,-5,1,-2,1.1
Cc1cc(C(=O)OCC(=O)c2ccc(Br)s2)no1,-1,17,4,0.3,66*,0.8
CCCCS(=O)CC(O)COCC (stereo unspecified),-1,-14,-7,1.1,-6,1.1
COc1cccc(NS(=O)(=O)c2ccc(S(=O)(=O)N3CCOCC3)cc2)c1,3,93*,15,0.3,67*,0.1
O=C(CC(c1ccccc1)c1ccccc1)NCCO,-1,19,2,0.8,17,0.8
CC(C)CNS(=O)(=O)c1ccc2c(c1)OCCO2,-1,42,5,0.7,31,0.6
Cc1nc2ccc(S(=O)(=O)NC(C(=O)NCc3ccco3)C(C)C)cc2s1 (stereo unspecified),5,6,1,0.9,13,0.9
Cc1cccc(-c2cc(C(=O)NCCCn3ccnc3)c3ccccc3n2)c1,2,87*,8,0,100*,0.1
COc1ccc(C(CC(=O)c2ccc(O)cc2)S(=O)(=O)c2ccc(C)cc2)cc1 (stereo unspecified),-1,71*,7,0.1,88*,0.3
O=C1CNC(=O)N1CC(=O)N1CCCc2ccccc21,-24,-2,-6,1.1,-8,1
CC(C)CCN(C)c1ccc(/C=N/n2cnnc2)cc1,0,99*,18,0,95*,0
CN(C)C(/C=C/Nc1ccc(C#N)cc1)=C(C#N)C#N,1,58*,1,0.8,25,0.4
O=C(c1ccccc1)c1cccc(NC(=O)c2ccc(Br)o2)c1,0,64*,-10,0.1,95*,0.4
O=C(NCC(=O)N(c1ccc2c(c1)OCCO2)C(C(=O)NC1CCCC1)c1ccco1)c1ccco1 (stereo unspecified),4,/,1,/,/,/
Cc1cc(C)cc(N(C(C)C(=O)NCCC2=CCCCC2)S(C)(=O)=O)c1 (stereo unspecified),-8,92*,14,0.9,14,0.1

# Source: PubChem BioAssay
